From the supplement of paper PMC10849652
About 7,900 targets were measured; listed, in parts, are those with a hit and a random draw of the rest. About 0.6% of all pairs of compound and target were hits. A number with no mark means an inactive call.

What was measured:
Test in all cases: log2 fold change, soluble protein after heating vs DMSO (PISA); higher = thermal stabilisation; K562 cells, 10 uM, 30 min; active = over 0.2 and 3.5 SD of the protein, either way, in both replicates (recomputed)
[1] = compound: NC(=O)Nc1cc(-c2cccc(F)c2)sc1C(=O)N[C@H]1CCCNC1
Outline: (§1)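 For each measurement, 10 μM compound was applied for 30 min to K562 cells at 2×10^6 cells/mL. Aliquots were heated for 3 min across 48°C-58°C, pooled, and extracted in PBS with 0.5% NP-40 at 4°C; the supernatant after 21,000xg for 90 min was soluble protein. This was quantified by TMTpro 16plex LC-MS/MS with channel sums equalised, and thermal stability was reported relative to control samples from duplicates, on a log2 fold-change scale.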

[2] = compound: NC1(c2ccc(-c3nc4ccn5c(=O)[nH]nc5c4cc3-c3ccccc3)cc2)CCC1
Outline: as §1

entinostat = compound: Nc1ccccc1NC(=O)c1ccc(CNC(=O)OCc2cccnc2)cc1 [entinostat]
Outline: as §1

citarinostat = compound: O=C(CCCCCCNC(=O)c1cnc(N(c2ccccc2)c2ccccc2Cl)nc1)NO [citarinostat]
Outline: as §1

silmitasertib = compound: O=C(O)c1ccc2c(c1)nc(Nc1cccc(Cl)c1)c1ccncc12 [silmitasertib]
Outline: as §1

[3] = compound: O=C1NC(=O)C(c2cnc3ccccn23)=C1c1cn2c3c(cc(F)cc13)CN(C(=O)N1CCCCC1)CC2
Outline: as §1

[4] = compound: c1cc(OCCN2CCCCC2)cc(-c2n[nH]c3ccc(-c4nnc[nH]4)cc23)c1
Outline: as §1

[5] = compound: NCC(=O)Nc1ccc(-n2nc(C(F)(F)F)cc2-c2ccc3c(ccc4ccccc43)c2)cc1
Outline: as §1

vorinostat = compound: O=C(CCCCCCC(=O)Nc1ccccc1)NO [vorinostat]
Outline: as §1

[6] = compound: NC(=O)c1cnc(N[C@@H]2CCCC[C@@H]2N)nc1Nc1cccc(-n2nccn2)c1
Outline: as §1

Chain of UniProt Q86UV5 (Q86UV5 whole entry, looked up): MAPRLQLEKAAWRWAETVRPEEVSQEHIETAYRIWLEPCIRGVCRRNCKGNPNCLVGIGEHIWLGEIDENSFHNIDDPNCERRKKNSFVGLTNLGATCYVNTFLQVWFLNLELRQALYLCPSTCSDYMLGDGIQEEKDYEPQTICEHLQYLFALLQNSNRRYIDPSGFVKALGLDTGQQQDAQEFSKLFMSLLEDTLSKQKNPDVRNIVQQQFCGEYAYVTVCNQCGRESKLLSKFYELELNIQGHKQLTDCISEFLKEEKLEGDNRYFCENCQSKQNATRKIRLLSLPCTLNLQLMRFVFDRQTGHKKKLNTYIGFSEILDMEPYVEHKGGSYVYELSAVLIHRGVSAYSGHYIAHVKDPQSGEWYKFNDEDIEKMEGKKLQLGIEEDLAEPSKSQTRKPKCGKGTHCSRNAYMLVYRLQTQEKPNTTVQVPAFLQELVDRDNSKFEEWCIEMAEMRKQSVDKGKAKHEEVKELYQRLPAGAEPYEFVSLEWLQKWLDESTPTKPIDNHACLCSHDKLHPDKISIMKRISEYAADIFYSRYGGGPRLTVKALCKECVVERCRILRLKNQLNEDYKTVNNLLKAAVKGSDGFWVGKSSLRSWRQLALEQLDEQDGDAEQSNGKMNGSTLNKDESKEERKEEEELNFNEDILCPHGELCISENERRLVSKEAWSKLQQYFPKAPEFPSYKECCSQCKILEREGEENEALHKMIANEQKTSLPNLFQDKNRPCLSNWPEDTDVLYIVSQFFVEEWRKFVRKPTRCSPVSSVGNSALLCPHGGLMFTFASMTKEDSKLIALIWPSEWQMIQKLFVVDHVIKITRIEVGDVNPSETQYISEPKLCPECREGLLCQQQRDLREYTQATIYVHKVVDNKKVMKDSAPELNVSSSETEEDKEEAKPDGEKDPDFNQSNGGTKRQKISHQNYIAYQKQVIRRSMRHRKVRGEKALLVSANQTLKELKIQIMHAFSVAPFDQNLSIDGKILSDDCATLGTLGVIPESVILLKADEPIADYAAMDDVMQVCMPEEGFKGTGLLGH
Chain of UniProt Q16881 (Q16881 whole entry, looked up): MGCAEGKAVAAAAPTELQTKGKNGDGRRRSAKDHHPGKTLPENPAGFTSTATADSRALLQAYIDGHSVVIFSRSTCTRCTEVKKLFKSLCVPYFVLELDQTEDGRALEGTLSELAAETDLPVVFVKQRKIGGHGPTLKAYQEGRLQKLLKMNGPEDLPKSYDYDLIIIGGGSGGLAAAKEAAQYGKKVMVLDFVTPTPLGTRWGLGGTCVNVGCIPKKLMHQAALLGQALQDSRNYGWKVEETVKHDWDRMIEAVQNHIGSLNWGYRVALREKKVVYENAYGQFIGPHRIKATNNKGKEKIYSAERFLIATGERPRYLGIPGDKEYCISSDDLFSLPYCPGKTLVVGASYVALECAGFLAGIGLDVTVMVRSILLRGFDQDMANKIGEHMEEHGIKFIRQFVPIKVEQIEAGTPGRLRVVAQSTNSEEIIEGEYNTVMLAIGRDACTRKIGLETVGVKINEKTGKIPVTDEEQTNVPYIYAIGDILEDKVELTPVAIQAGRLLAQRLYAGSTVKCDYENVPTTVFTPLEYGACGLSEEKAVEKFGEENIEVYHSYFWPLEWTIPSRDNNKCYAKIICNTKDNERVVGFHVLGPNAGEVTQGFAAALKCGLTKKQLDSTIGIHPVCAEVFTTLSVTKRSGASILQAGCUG
Chain of UniProt P36406 (P36406 whole entry, looked up): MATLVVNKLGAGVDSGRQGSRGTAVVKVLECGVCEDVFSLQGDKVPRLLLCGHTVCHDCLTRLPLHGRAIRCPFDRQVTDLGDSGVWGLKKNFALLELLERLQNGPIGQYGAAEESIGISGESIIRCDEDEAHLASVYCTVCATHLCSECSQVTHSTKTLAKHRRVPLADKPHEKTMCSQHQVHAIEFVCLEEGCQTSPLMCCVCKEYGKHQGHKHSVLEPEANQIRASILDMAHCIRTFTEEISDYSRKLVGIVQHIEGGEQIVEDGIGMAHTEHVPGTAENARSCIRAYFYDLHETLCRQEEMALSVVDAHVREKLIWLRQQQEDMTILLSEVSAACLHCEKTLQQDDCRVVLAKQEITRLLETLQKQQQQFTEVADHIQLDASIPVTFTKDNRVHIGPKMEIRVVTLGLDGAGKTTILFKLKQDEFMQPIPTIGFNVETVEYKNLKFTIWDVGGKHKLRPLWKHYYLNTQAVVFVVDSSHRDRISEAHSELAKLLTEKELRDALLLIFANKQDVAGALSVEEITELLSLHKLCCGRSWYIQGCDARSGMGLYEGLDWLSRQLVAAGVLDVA
Chain of UniProt Q9HCS7 (Q9HCS7 whole entry, looked up): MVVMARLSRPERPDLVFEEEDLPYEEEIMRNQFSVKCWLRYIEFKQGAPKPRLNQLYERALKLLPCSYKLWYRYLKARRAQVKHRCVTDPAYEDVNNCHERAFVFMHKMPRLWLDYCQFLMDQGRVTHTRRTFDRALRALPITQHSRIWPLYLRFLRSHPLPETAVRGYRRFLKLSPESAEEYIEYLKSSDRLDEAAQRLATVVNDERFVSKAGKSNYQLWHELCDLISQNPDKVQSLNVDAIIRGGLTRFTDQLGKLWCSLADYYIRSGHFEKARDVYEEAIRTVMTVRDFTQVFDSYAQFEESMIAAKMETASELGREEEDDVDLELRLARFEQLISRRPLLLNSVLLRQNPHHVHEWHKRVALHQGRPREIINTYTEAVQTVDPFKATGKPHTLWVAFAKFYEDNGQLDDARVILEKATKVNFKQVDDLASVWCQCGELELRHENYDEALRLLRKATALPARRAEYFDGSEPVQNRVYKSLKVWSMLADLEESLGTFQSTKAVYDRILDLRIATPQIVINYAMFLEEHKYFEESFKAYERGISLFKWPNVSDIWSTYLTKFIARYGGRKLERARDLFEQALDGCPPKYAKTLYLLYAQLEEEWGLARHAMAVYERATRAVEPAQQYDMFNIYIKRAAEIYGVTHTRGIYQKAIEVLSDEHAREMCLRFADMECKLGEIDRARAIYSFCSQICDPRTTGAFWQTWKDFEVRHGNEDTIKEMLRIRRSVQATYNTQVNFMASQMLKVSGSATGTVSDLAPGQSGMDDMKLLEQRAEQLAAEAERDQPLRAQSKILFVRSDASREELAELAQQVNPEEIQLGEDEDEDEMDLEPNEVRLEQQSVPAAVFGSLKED
Chain of UniProt O95857 (O95857 whole entry, looked up): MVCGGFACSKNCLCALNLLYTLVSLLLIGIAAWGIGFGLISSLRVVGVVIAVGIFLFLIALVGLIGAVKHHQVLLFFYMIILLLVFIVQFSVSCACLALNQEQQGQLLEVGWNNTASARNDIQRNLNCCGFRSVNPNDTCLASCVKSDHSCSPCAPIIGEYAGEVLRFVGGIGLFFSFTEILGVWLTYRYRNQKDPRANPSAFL
Chain of UniProt O60784 (O60784 whole entry, looked up): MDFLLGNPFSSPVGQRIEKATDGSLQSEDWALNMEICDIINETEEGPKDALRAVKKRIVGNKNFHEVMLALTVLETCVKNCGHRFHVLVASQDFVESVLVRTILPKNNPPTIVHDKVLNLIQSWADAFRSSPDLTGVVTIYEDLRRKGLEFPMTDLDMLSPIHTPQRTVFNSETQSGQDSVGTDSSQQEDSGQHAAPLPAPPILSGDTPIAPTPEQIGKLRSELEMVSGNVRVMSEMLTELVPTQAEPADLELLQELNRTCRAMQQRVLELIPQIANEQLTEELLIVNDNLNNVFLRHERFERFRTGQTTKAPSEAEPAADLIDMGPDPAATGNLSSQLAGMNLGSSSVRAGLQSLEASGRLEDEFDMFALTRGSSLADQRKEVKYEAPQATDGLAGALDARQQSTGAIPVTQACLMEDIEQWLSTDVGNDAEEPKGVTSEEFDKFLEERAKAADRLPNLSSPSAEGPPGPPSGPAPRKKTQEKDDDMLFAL
Chain of UniProt Q9C035 (Q9C035 whole entry, looked up): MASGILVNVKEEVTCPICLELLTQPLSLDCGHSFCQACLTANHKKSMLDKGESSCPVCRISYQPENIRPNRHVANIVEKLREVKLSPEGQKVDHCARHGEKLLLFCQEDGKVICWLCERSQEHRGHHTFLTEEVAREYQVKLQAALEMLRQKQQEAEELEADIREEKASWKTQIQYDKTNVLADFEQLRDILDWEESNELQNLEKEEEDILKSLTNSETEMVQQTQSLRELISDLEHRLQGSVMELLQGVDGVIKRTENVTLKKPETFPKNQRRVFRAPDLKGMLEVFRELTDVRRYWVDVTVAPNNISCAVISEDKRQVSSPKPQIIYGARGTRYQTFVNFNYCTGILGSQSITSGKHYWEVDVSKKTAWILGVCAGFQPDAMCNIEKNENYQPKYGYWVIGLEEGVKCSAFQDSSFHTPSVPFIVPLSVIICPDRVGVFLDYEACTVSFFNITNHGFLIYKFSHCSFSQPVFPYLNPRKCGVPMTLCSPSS
Chain of UniProt P18887 (P18887 whole entry, looked up): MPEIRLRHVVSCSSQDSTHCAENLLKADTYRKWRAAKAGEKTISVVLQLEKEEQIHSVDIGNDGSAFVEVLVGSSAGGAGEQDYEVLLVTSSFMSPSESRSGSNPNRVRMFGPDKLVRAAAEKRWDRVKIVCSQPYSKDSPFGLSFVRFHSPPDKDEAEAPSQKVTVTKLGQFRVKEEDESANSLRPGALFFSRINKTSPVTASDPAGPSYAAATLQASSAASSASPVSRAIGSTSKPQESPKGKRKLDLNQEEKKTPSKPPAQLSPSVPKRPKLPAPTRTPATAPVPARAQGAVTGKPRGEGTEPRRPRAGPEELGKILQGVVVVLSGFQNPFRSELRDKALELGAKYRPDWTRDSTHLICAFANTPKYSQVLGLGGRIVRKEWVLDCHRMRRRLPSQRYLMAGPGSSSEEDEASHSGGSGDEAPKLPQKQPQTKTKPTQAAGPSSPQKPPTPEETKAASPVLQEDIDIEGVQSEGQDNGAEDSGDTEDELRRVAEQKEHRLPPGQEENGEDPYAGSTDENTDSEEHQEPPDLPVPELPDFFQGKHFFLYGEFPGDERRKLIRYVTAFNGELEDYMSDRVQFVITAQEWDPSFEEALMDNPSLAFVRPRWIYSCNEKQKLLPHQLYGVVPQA
Chain of UniProt Q629K1 (Q629K1 whole entry, looked up): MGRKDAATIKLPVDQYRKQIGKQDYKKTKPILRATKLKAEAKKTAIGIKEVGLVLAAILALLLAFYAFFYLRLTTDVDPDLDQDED

Row | Target | log2 fold change [1] | log2 fold change [2] | log2 fold change (entinostat) | log2 fold change (citarinostat) | log2 fold change (silmitasertib) | log2 fold change [3] | log2 fold change [4] | log2 fold change [5] | log2 fold change (vorinostat) | log2 fold change [6]
1 | WARS1 (UniProt G3V5U1) | -0.609 | -0.142 | -0.218 | -0.608 | 0.297 | -0.761 | -0.083 |  |  | 
2 | TXNRD1 isoform 7 (UniProt Q16881) | -0.083 |  | 0.065 | -0.171 |  | -0.227 | 0.171 | -0.214 | 0.21 | 
3 | TRIM23 (UniProt P36406) | -0.025 | -0.02 | -0.01 | 0.015 | -0.044 |  | -0.026 | -0.083 | 0.06 | 
4 | VWA3B isoform 6 (UniProt Q502W6) |  | -0.023 |  | -0.128 | 0.162 | -0.009 | -0.076 | -0.059 | 0.076 | -0.271
5 | WDR46, A0A0G2JJL1 | 0.222 | 0.515 | -0.113 | -0.163 | 0.247 | 0.284 | 0.013 | 0.146 |  | 
6 | TOM1L2 (UniProt Q6ZVM7) | 0.089 |  | 0.036 |  |  | -0.043 |  | -0.098 |  | -0.136
7 | TSC2 (UniProt P49815) | -0.038 | 0.214 | -0.061 | 0.273 | 0.107 | 0.105 | -0.594 (active) |  | 0.125 | -0.074
8 | UBXN10 (UniProt Q96LJ8) | 0.062 | 0.102 | -0.069 | -0.121 | -0.006 | -0.031 | 0.037 | -0.426 (active) | 0.136 | 
9 | TMEM268 isoform 3 (UniProt Q5VZI3) | 0.12 | -0.141 | 0.059 | 0.084 | -0.114 | 0.174 | -0.117 |  | 0.162 | 0.057
10 | TUT4 (UniProt Q5TAX3) | 0.028 | 0.07 | 0.004 | -0.161 | 0.094 | 0.322 | -0.063 | -0.349 | -0.032 | 
11 | TRIQK (UniProt Q629K1) | 0.013 | -0.044 | -0.083 |  | 0 | -0.235 |  |  |  | 
12 | TSPAN13 (UniProt O95857) | -0.091 | -0.125 | -0.109 |  | 0 | -0.166 |  | 0.03 | 0.002 | 
13 | WDR75 (UniProt Q8IWA0) |  | 0.173 |  |  | 0.086 | 0.17 |  | -0.125 |  | -0.004
14 | TMEM128 (UniProt Q5BJH2) | -0.059 |  | -0.036 | -0.131 |  | -0.037 | -0.07 | -0.092 |  | -0.167
15 | TMEM219 (UniProt Q86XT9) | 0.079 |  | 0.052 |  |  | -0.025 |  | 0.036 | 0.389 (active) | 0.033
16 | TRPT1 isoform 4 (UniProt Q86TN4) | 0.037 | 0 | 0.123 | 0.029 | 0.059 |  | -0.025 |  |  | 0.235
17 | TMEM8A (UniProt Q9HCN3) | -0.059 | -0.393 | -0.485 | -0.037 | 0.053 |  | -0.056 | -0.048 | -0.077 | 
18 | TVP23C (UniProt Q96ET8) |  | -0.023 |  | -0.297 | 0.132 |  | 0.081 | -0.003 | 0.045 | -0.021
19 | WARS1 (UniProt G3V227) |  |  |  |  |  | -0.084 |  | -0.115 |  | 0.045

Row | Target | log2 fold change [1] | log2 fold change [2] | log2 fold change (entinostat) | log2 fold change (citarinostat) | log2 fold change (silmitasertib) | log2 fold change [3] | log2 fold change [4] | log2 fold change [5] | log2 fold change (vorinostat) | log2 fold change [6]
20 | TMEM104 (UniProt Q8NE00) |  | 0.232 |  | -0.063 | 0.097 | 0.143 | -0.051 |  | 0.068 | 0.08
21 | TOM1 (UniProt O60784) | 0.044 | -0.176 | 0.062 |  | 0.017 | -0.077 |  |  | 0.048 | 
22 | XRCC1 (UniProt P18887) | -0.011 |  | 0.064 |  |  | -0.211 |  |  | 0.228 | -0.183
23 | WDR4 isoform 3 (UniProt P57081) | -0.103 |  | -0.02 |  |  | -0.135 |  |  | -0.118 | 
24 | UTP20 (UniProt O75691) |  |  |  |  |  | 0.009 |  |  |  | 
25 | WARS1 (UniProt G3V3P2) | -0.196 |  | -0.074 |  |  |  |  |  |  | 
26 | VDAC1 (UniProt C9JI87) | -0.145 | -0.065 | -0.158 | -0.153 | 0.024 | -0.09 | 0.044 |  |  | -0.166
27 | TRIM5 (UniProt Q9C035) | -0.219 |  | 0.137 |  |  | 0.024 |  | -0.006 |  | -0.085
28 | TUBA4A (UniProt C9JJQ8) | -0.035 |  | 0.093 | 0.039 |  |  | 0.206 | 0.053 |  | 
29 | UBXN8 (UniProt O00124) | -0.139 |  | 0.046 | 0.037 |  | -0.05 | -0.143 | -0.344 | -0.055 | -0.103
30 | UBAP2L (UniProt F8W726) |  | 0.083 |  | 0.095 | 0.004 |  | -0.066 |  | -0.033 | 
31 | UBE3B (UniProt Q7Z3V4) | 0.034 |  | -0.046 |  |  | -0.037 |  |  |  | -0.043
32 | XAB2 (UniProt Q9HCS7) |  | 0.011 |  |  | 0.038 | 0.298 |  |  |  | 
33 | UBE2J2 isoform 3 (UniProt Q8N2K1) | -0.072 |  | -0.067 | 0.1 |  | -0.299 | -0.039 | 0.213 | 0.156 | 0.028
34 | TTC26 |  |  |  |  |  |  |  | 0.006 |  | 
35 | U2AF1L5 (UniProt P0DN76) |  | 0.07 |  | -0.28 | -0.024 |  | -0.146 | -0.295 |  | 0.047
36 | WARS1 (UniProt G3V339) |  |  |  |  |  | -0.387 |  |  |  | 
37 | USP48 (UniProt Q86UV5) | -0.077 | -0.242 | 0.164 | -0.024 | 0.185 |  | 0.076 |  |  | 
